From publication PMC5540273 (PLoS ONE, 2017)

Assays:
Conditions in all cases: concentration: 1 μM, replicates: in singlicate; n = 1
[1] = test system: ACVR2A
[2] = test system: ACVR2B
[3] = test system: ACVRL1
[4] = test system: T1, ADCK3
T1 construct: gene CABC1

[5] = test system: ADCK4
[6] = test system: AKT1
[7] = test system: AKT2
[8] = test system: AKT3
[9] = test system: ALK
[10] = test system: T2, AMPK-alpha1
T2 construct: gene PRKAA1

[11] = test system: T3, AMPK-alpha2
T3 construct: gene PRKAA2

[12] = test system: ANKK1
[13] = test system: T4, ARK5
T4 construct: gene NUAK1

[14] = test system: T5, ASK1
T5 construct: gene MAP3K5

[15] = test system: T6, ASK2
T6 construct: gene MAP3K6

[16] = test system: AURKA
[17] = test system: AURKB
[18] = test system: AURKC
[19] = test system: AXL
[20] = test system: T7, BIKE
T7 construct: gene BMP2K
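Also: KINOMEscan kinase panel screen.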

SMILES: Cc1c(Cn2c(C)nn3c(=O)cc(N4CCOC(C)C4)nc23)cccc1C(F)(F)F (centres unmarked) [GSK2344444]
- %Inh [1]: 22%
- %Inh [2]: 0%
- %Inh [3]: 5%
- %Inh [4]: 3%
- %Inh [5]: 0%
- %Inh [6]: 0%
- %Inh [7]: 6%
- %Inh [8]: 0%
- %Inh [9]: 0%
- %Inh [10]: 0%
- %Inh [11]: 0%
- %Inh [12]: 0%
- %Inh [13]: 10%
- %Inh [14]: 1%
- %Inh [15]: 8%
- %Inh [16]: 0%
- %Inh [17]: 0%
- %Inh [18]: 8%
- %Inh [19]: 0%
- %Inh [20]: 16%

SMILES: O=c1cc(N2CCOCC2)nc2n(Cc3cccc(F)c3)ccn12 [GSK2297430]
- %Inh [1]: 6%
- %Inh [2]: 0%
- %Inh [3]: 14%
- %Inh [4]: 9%
- %Inh [5]: 0%
- %Inh [6]: 0%
- %Inh [7]: 9%
- %Inh [8]: 0%
- %Inh [9]: 8%
- %Inh [10]: 5%
- %Inh [11]: 21%
- %Inh [12]: 0%
- %Inh [13]: 7%
- %Inh [14]: 0%
- %Inh [15]: 6%
- %Inh [16]: 0%
- %Inh [17]: 0%
- %Inh [18]: 32%
- %Inh [19]: 14%
- %Inh [20]: 26%

SMILES: O=C(NCCNc1ccnc(Nc2ccc(F)cc2)n1)c1cc2ccccc2s1 [GSK1379874]
- %Inh [1]: 0%
- %Inh [2]: 0%
- %Inh [3]: 0%
- %Inh [4]: 0%
- %Inh [5]: 27%
- %Inh [6]: 0%
- %Inh [7]: 0%
- %Inh [8]: 0%
- %Inh [9]: 5%
- %Inh [10]: 0%
- %Inh [11]: 0%
- %Inh [12]: 0%
- %Inh [13]: 0%
- %Inh [14]: 1%
- %Inh [15]: 0%
- %Inh [16]: 11%
- %Inh [17]: 0%
- %Inh [18]: 32%
- %Inh [19]: 10%
- %Inh [20]: 0%

SMILES: Cc1cccc(-c2nc(-c3ccc(S(C)(=O)=O)cc3)sc2-c2ccncc2)c1
- %Inh [1]: 0%
- %Inh [2]: 0%
- %Inh [3]: 0%
- %Inh [4]: 0%
- %Inh [5]: 0%
- %Inh [6]: 0%
- %Inh [7]: 20%
- %Inh [8]: 0%
- %Inh [9]: 5%
- %Inh [10]: 1%
- %Inh [11]: 7%
- %Inh [12]: 0%
- %Inh [13]: 13%
- %Inh [14]: 0%
- %Inh [15]: 15%
- %Inh [16]: 24%
- %Inh [17]: 23%
- %Inh [18]: 0%
- %Inh [19]: 12%
- %Inh [20]: 0%

SMILES: CSc1ccc(-c2cc3ncnc(SCC(=O)O)c3s2)cc1
- %Inh [1]: 0%
- %Inh [2]: 0%
- %Inh [3]: 0%
- %Inh [4]: 0%
- %Inh [5]: 0%
- %Inh [6]: 0%
- %Inh [7]: 0%
- %Inh [8]: 0%
- %Inh [9]: 0%
- %Inh [10]: 14%
- %Inh [11]: 5%
- %Inh [12]: 0%
- %Inh [13]: 0%
- %Inh [14]: 0%
- %Inh [15]: 0%
- %Inh [16]: 0%
- %Inh [17]: 78%
- %Inh [18]: 12%
- %Inh [19]: 5%
- %Inh [20]: 12%

SMILES: CCn1cnc2c(N)ncnc21 [GW345098]
- %Inh [1]: 0%
- %Inh [2]: 0%
- %Inh [3]: 8%
- %Inh [4]: 19%
- %Inh [5]: 0%
- %Inh [6]: 0%
- %Inh [7]: 0%
- %Inh [8]: 0%
- %Inh [9]: 0%
- %Inh [10]: 29%
- %Inh [11]: 0%
- %Inh [12]: 0%
- %Inh [13]: 0%
- %Inh [14]: 15%
- %Inh [15]: 0%
- %Inh [16]: 4%
- %Inh [17]: 6%
- %Inh [18]: 4%
- %Inh [19]: 0%
- %Inh [20]: 5%

SMILES: NS(=O)(=O)c1cccc(-c2ccc3ncc(N4CCOCC4)nc3c2)c1 [GSK1535721]
- %Inh [1]: 0%
- %Inh [2]: 0%
- %Inh [3]: 0%
- %Inh [4]: 28%
- %Inh [5]: 9%
- %Inh [6]: 0%
- %Inh [7]: 4%
- %Inh [8]: 0%
- %Inh [9]: 6%
- %Inh [10]: 1%
- %Inh [11]: 12%
- %Inh [12]: 15%
- %Inh [13]: 0%
- %Inh [14]: 0%
- %Inh [15]: 0%
- %Inh [16]: 19%
- %Inh [17]: 0%
- %Inh [18]: 0%
- %Inh [19]: 2%
- %Inh [20]: 0%
